# Source: PubChem BioAssay (Tox21)
# Inconclusive results are not listed. Entries that show only a call come without a potency. Calls of active or inactive are those of the source. Calls follow the shape of the dose curve; as a rule, active = well fitted cell-killing curve with a large enough effect in the repeat runs; inconclusive = weak or mixed curves, or effect the other way; inactive = no such curve, though single readings can be large or run the other way.
# Experiment: qHTS assay to identify aromatase inhibitors - cell viability counter screen (AID 743084);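 also: cells stimulated with testosterone during compound exposure; nearly all actives have a fitted effect of over 55% in size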
# Conditions: MCF-7 aro ERE viability, CellTiter-Fluor, 24 h; series mostly up to 70.3 µM
row,SMILES,Potency
1,ClCCCCl,inactive
2,CC[C@H](N)c1ccccc1,inactive
3,COC(=O)[C@@H](N)CCCN/C(N)=N/[N+](=O)[O-],inactive
4,CCOC(=O)c1ncn2c1CN(C)C(=O)c1c(I)cccc1-2,inactive
5,CCN[C@@H](C)Cc1cccc(C(F)(F)F)c1,inactive
6,CCN(CC)CCOC(=O)C(O)(c1ccccc1)c1ccccc1,inactive
7,BrCCc1ccccc1,inactive
8,CCC(=O)OC1(c2ccccc2)CCN(C)CC1,inactive
9,C[C@@H](N)[C@@H](O)c1ccccc1,inactive
10,CCNc1nc(NCC)nc(SC)n1,inactive
11,CCNc1nc(Cl)nc(NC(C)(C)C)n1,inactive
12,CCOC(=O)N(C)N=O,inactive
13,OCC(Cl)CCl (centres undefined),inactive
14,CCCOc1nn(C(=O)NS(=O)(=O)c2ccccc2C(=O)OC)c(=O)n1C,inactive
15,CCN[C@@H](C)Cc1ccccc1,inactive
16,ClCCCCCCCl,inactive
17,CCOC(=O)CC(SP(=S)(OC)OC)C(=O)OCC (centres undefined),inactive
18,C=C(C)[C@H]1CN[C@H](C(=O)O)[C@H]1CC(=O)O,inactive
19,CC(C)(C)C(=O)Cl,inactive
20,CCCCOC(C)=O,inactive

row,SMILES,Potency
1,CNC(=O)Oc1cc(C)c(N(C)C)c(C)c1,inactive
2,CCN(CC)C1CCCCC1,inactive
3,O=S1(=O)OCCO1,inactive
4,COc1ccccc1OC,inactive
5,Clc1nc(Cl)nc(Nc2ccccc2Cl)n1,inactive
6,CN1COCN(Cc2cnc(Cl)s2)/C1=N\[N+](=O)[O-],inactive
7,CCOP(=S)(OCC)Oc1ccc(Cl)cc1Cl,inactive
8,CCC1(c2ccccc2)C(=O)N(COC)C(=O)N(COC)C1=O,inactive
9,O=P(O)(O)c1ccccc1,inactive
10,CCOC1Oc2ccc(OS(C)(=O)=O)cc2C1(C)C (centres undefined),inactive
11,N#CC(Br)(Br)C(N)=O,inactive
12,CCCCS(=O)(=O)Cl,inactive
13,CC[C@H](O)C(C[C@H](C)N(C)C)(c1ccccc1)c1ccccc1,inactive
14,Clc1ccc(C(Cl)(Cl)Cl)cn1,inactive
15,O=C(Cl)c1ccccc1,inactive
16,BrCC1CO1 (centres undefined),inactive
17,NCCOS(=O)(=O)O,inactive
18,CN(C)C1CCCCC1,inactive
19,CN=CNc1ccc(C)cc1C,inactive
